For 23 compounds, AC50 and outcome results are on record in PubChem BioAssay (EPA / NIEHS).

Inconclusive results are not listed. Activity calls are given as the source filed them. The calls were made as follows: active = hit-call score of the fitted dose curve at least 0.9, where 1 is the maximum; inconclusive = response in the unintended direction; inactive = score below 0.9.

As usually defined, the AC50 is the concentration at which the activity in the assay is half-maximal.

Chain of Bile acid receptor (Homo sapiens) (Q96RI1 whole entry, looked up, the tested form may be a part): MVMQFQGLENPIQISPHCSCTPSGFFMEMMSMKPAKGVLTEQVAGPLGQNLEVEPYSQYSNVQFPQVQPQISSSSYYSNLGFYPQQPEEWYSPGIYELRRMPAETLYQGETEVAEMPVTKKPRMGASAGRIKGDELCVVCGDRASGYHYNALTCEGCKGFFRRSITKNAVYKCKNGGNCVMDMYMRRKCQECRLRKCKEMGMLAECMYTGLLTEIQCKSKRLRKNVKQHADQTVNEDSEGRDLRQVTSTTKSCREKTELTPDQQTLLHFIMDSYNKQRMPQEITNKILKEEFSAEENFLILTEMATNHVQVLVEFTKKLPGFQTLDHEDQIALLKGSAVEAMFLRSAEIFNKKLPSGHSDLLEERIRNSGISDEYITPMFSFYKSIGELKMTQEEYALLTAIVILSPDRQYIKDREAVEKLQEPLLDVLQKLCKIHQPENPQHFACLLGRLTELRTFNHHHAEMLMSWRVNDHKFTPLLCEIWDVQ

This assay addresses Bile acid receptor (Homo sapiens) (UniProt Q96RI1). The experiment in a line: OT_FXR_FXRSRC1_1440: Odyssey Thera (OT) 24-hour HEK293T Protein-Complementation Assay for Farnesoid X receptor/SRC-1 Co-activator (AID 2283384). The method, then:
OT_FXR_FXRSRC1_1440 is a cell-based assay that uses HEK293T, a human kidney cell line, with measurements taken at 24 hours after chemical dosing in a 384-well plate.OT_FXR_FXRSRC1_1440 is one of one assay component(s) measured or calculated from the OT_FXR_FXRSRC1_1440 assay. It is designed to make measurements of protein fragment complementation, a form of binding reporter, as detected with fluorescence intensity signals by Protein-fragment Complementation technology.Data from the assay component OT_FXR_FXRSRC1_1440 was analyzed into 1 assay endpoint. This assay endpoint, OT_FXR_FXRSRC1_1440, was analyzed in the positive analysis fitting direction relative to DMSO as the negative control and baseline of activity. Using a type of binding reporter, measures of receptor for gain-of-signal activity can be used to understand the binding at the pathway-level as they relate to the gene NR1H4. Furthermore, this assay endpoint can be referred to as a primary readout, because the performed assay has only produced 1 assay endpoint. To generalize the intended target to other relatable targets, this assay endpoint is annotated to the nuclear receptor intended target family, where the subfamily is non-steroidal.
Protein-fragment complementation assay, or PCA, is a method for the identification and quantification of protein-protein interactions. In the PCA, the proteins of interest ("bait" and "prey") are each covalently linked to fragments of a third protein (e.g. DHFR, which acts as a "reporter"). Interaction between the bait and the prey proteins brings the fragments of the reporter protein in close proximity to allow them to form a functional reporter protein whose activity can be measured.
Regarding `CCOc1cc(C(C)(C)C)ccc1C1COC(c2c(F)cccc2F)=N1` (stereo not drawn), the AC50 was 31.6 µM (active). With `Cc1c(COC(=O)[C@@H]2[C@H](/C=C(\Cl)C(F)(F)F)C2(C)C)cccc1-c1ccccc1`, the outcome was inactive.

Take `CCC(C)n1c(=O)[nH]c(C)c(Br)c1=O` (stereo not drawn): the result was inactive. The same measure, in the same setting: the result for `COc1ccc(-c2ccccc2)cc1NNC(=O)OC(C)C` reads “inactive”; that for `O=C(O)c1c(Cl)ccc2cc(Cl)cnc12`, “inactive”; that for `CC(C)=CC1C(C(=O)OCc2coc(Cc3ccccc3)c2)C1(C)C` (stereo not drawn), “inactive”. On the same count and under the same terms, the entry for `CN=C=S` is “inactive”.

`COP(=S)(OC)Oc1ccc([N+](=O)[O-])c(C)c1`: the AC50 was 29.8 µM (active).

In the case of `CCN(CC)C(=O)C(C)Oc1cccc2ccccc12` (stereo not drawn), the AC50 was 31.3 µM (active).

As for `Cc1nc(N(C)C)nc(OC(=O)N(C)C)c1C`, the compound was called inactive. With `CCCCOCN(C(=O)CCl)c1c(CC)cccc1CC`, the AC50 is 75.1 µM (active). On to `CS(=O)(=O)c1ccc(C(=O)C2C(=O)CCCC2=O)c([N+](=O)[O-])c1`, for which the call was inactive. The same measure, in the same setting: the entry for `COCc1cnc(C2=NC(C)(C(C)C)C(=O)N2)c(C(=O)O)c1` (stereo not drawn) is “inactive”.

In the case of `Clc1cccc(C(Cl)(Cl)Cl)n1`, the compound was classed as inactive. The same measure, in the same setting: the entry for `COc1cc(OC)nc(NC(=O)NS(=O)(=O)c2ncccc2OCC(F)(F)F)n1` is “inactive”.

As for `CCCCC(O)(Cn1cncn1)c1ccc(Cl)cc1Cl` (stereo not drawn), the AC50 is 34.9 µM (active). Regarding `O=P(O)(O)CCCl`, the result was inactive.

In the case of `CCNC(=O)NC(=O)C(C#N)=NOC`, the AC50 was 23.1 µM (active). On the same count and under the same terms, the figure for `CO/N=C(/C1=NOCCO1)c1ccccc1Oc1ncnc(Oc2ccccc2Cl)c1F` is 12.7 µM (active). Take `CNC(=O)Oc1cccc2ccccc12`: the compound was classed as inactive. Same read-out and setting: the entry for `COC(=O)NC(=S)Nc1ccccc1NC(=S)NC(=O)OC` is “inactive”; for `COCC(=O)N(c1c(C)cccc1C)C(C)C(=O)OC` (stereo not drawn) it is “inactive”. In the case of `CC1(C)C(C(=O)OC(C#N)c2cccc(Oc3ccccc3)c2)C1(C)C` (stereo not drawn), the AC50 is 5.39 µM (active).
